Laboratory results as given in the supplement of paper PMC11732987, “Enantioselective OTUD7B fragment discovery through chemoproteomics screening and high-throughput optimisation” (Communications Chemistry, 2025).

Experiments:
Experiment in all cases: log2 ratio of Biotin-Ahx-Ub-VS probe labelling (fragment/DMSO); higher = less target engagement (more negative = stronger competition), active = hit call of the paper (q ≤ 0.05, log2 ratio ≤ -1)
Settings in all cases: compound concentration: 200 uM; treatment time: 3 h
USP34 = USP34 (UniProt Q70CQ2)
USP34, sequence (Q70CQ2 whole entry, the tested form may be a part): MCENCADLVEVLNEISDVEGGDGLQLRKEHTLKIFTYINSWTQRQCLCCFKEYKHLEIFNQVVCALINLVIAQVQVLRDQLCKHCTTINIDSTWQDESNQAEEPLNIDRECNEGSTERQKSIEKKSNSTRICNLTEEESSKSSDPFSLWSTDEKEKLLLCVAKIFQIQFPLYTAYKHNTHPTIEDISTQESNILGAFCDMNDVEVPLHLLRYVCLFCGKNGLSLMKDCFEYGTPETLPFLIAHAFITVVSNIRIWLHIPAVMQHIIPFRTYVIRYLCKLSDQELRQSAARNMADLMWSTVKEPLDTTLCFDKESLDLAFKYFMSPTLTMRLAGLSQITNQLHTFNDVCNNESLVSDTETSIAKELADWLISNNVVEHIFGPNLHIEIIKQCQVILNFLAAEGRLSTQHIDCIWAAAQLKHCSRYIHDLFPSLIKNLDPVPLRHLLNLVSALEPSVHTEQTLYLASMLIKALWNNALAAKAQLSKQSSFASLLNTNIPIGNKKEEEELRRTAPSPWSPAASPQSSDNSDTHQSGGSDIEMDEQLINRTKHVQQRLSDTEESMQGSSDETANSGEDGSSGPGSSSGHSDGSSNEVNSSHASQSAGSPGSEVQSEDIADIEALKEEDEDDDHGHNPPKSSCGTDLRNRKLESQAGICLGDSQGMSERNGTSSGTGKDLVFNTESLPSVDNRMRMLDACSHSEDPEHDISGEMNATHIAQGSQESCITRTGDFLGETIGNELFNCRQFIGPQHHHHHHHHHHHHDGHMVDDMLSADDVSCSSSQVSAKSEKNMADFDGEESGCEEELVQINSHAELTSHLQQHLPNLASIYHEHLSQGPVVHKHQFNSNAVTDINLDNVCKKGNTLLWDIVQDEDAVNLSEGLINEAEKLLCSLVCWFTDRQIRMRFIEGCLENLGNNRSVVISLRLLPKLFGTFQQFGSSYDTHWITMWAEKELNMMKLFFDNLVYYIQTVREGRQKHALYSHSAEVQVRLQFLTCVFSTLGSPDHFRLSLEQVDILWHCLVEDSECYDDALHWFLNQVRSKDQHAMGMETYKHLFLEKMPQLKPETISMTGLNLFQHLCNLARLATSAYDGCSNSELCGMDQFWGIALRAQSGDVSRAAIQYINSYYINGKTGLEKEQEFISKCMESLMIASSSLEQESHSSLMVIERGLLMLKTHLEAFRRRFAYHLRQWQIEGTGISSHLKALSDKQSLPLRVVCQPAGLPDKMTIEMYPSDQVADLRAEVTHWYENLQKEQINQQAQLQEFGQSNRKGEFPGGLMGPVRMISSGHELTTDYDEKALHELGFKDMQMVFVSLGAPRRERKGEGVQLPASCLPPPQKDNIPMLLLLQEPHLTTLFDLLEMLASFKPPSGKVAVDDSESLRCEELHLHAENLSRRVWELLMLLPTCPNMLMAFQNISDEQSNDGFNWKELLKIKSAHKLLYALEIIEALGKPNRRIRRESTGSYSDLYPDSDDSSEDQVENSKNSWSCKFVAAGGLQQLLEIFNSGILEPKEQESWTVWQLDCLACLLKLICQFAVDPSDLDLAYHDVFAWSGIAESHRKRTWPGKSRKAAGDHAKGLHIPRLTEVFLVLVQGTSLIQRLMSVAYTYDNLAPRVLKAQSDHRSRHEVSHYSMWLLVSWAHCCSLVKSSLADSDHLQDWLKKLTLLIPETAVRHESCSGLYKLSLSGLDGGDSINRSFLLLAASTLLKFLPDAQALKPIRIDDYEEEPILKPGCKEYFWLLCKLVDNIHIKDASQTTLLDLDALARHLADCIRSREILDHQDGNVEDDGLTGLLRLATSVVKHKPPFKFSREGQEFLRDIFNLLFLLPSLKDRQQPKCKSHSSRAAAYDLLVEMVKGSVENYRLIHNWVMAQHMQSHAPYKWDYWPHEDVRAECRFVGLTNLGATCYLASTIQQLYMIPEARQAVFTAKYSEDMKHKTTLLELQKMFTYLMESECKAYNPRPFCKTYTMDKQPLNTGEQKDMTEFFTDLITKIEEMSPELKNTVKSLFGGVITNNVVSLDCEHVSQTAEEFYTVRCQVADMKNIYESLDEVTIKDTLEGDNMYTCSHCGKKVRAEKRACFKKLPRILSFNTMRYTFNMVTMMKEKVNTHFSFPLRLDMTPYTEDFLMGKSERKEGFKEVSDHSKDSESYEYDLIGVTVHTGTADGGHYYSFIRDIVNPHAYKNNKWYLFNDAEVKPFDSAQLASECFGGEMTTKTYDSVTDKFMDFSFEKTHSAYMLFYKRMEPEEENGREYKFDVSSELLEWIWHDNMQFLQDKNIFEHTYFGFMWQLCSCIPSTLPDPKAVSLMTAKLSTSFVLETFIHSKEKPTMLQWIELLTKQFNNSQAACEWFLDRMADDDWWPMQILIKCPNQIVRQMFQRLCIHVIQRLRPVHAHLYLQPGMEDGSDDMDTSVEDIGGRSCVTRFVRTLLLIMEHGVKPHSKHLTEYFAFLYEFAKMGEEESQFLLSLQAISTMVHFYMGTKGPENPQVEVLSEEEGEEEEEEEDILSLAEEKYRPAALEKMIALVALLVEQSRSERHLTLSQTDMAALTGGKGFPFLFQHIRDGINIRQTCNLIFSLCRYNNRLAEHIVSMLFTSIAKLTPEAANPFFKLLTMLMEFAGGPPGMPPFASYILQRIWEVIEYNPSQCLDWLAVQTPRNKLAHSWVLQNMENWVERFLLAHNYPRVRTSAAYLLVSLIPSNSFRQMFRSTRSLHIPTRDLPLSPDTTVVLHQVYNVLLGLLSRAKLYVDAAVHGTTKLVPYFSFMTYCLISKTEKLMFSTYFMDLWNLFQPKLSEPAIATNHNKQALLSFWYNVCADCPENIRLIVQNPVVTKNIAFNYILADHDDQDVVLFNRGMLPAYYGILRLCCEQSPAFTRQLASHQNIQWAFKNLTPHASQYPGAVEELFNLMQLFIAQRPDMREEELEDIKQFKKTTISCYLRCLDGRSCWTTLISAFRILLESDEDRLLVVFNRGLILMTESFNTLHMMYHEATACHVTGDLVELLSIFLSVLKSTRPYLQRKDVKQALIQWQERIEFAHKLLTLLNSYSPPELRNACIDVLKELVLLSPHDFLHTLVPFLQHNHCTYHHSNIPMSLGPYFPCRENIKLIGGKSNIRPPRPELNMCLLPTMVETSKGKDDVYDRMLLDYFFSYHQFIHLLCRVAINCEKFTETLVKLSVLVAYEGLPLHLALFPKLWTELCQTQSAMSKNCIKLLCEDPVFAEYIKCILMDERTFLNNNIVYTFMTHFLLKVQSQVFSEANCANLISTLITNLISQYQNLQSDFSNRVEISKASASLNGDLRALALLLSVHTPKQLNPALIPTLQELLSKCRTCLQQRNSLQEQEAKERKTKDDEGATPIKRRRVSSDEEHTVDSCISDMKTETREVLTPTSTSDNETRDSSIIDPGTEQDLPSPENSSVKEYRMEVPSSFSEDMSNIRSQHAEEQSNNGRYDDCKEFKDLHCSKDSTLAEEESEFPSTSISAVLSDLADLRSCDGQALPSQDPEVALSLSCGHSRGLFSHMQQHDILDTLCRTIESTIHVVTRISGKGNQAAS
In short: (§1)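 HEK293T lysate, 495 µg per sample in Tris/CHAPS/IGEPAL buffer with protease inhibitors, was treated in triplicate with fragment at 200 µM or vehicle for 3 h and then with Biotin-Ahx-Ub-VS at 0.5 µM final for 1 h. Labelled DUBs were NeutrAvidin-enriched, digested with LysC and trypsin, and run by diaPASEF LC-MS/MS. Spectronaut label-free quantities were global-median-normalised, and values are average log2 fragment/vehicle ratios by unpaired t-test on proteins with ≥2 unique peptides.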

USP36 = molecular target: T1, USP36 (UniProt Q9P275)
T1 sequence (whole entry): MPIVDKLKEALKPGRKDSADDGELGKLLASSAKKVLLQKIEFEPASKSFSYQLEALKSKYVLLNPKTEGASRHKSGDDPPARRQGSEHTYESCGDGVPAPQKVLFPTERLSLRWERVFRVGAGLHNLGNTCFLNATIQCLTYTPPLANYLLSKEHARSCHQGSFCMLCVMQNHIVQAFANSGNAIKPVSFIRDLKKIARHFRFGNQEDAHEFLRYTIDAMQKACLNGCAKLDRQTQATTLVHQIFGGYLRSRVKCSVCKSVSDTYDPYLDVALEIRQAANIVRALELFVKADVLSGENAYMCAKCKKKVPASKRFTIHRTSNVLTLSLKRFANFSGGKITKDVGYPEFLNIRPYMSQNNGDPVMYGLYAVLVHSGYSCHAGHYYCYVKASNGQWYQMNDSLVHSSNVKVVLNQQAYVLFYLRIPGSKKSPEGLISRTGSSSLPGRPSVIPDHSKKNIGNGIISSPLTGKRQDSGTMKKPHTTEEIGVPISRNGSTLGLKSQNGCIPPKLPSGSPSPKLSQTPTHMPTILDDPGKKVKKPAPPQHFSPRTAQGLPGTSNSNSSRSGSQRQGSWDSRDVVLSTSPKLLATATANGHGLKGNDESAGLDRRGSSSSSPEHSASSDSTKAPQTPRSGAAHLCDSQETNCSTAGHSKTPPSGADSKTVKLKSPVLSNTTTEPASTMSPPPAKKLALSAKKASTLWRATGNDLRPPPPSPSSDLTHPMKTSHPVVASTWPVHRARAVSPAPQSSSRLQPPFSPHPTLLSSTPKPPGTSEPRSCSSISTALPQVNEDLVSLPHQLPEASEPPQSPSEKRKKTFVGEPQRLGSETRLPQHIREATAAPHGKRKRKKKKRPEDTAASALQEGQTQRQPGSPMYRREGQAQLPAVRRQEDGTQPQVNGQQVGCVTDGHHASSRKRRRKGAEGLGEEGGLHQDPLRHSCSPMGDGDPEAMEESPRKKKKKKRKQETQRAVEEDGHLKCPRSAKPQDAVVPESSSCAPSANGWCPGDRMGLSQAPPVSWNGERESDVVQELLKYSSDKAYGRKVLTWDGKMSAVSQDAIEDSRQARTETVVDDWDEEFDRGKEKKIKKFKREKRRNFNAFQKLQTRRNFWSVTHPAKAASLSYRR
In short: as §1

USP38 = molecular target: T2, USP38 (UniProt Q8NB14)
T2 sequence (whole entry): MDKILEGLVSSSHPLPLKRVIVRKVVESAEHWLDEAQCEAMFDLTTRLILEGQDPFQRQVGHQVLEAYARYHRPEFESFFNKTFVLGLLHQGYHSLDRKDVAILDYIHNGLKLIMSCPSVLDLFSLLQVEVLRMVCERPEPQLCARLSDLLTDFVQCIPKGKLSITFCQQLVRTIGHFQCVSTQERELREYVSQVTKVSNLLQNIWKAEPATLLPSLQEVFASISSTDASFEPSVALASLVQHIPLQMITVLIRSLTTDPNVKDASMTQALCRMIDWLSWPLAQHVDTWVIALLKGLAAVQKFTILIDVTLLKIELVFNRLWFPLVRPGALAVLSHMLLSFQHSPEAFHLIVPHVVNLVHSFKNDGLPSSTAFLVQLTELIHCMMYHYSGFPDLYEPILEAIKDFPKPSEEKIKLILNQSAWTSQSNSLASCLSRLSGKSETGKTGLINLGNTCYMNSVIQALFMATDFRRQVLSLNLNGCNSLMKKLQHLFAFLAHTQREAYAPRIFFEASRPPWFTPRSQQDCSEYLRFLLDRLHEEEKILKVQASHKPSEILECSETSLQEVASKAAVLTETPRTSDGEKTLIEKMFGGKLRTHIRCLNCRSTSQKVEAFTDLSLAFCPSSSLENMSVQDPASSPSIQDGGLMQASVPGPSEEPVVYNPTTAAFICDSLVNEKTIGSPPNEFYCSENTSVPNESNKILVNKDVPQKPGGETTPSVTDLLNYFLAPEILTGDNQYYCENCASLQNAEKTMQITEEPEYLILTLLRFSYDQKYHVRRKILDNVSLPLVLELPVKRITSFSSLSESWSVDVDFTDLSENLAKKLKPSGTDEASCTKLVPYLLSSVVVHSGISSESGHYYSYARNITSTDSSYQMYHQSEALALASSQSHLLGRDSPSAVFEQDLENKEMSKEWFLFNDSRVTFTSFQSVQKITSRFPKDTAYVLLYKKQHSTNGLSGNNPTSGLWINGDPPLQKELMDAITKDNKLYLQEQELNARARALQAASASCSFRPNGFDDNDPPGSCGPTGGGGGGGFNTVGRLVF
In short: as §1

USP39 = molecular target: T3, USP39 (UniProt Q53GS9)
T3 sequence (whole entry): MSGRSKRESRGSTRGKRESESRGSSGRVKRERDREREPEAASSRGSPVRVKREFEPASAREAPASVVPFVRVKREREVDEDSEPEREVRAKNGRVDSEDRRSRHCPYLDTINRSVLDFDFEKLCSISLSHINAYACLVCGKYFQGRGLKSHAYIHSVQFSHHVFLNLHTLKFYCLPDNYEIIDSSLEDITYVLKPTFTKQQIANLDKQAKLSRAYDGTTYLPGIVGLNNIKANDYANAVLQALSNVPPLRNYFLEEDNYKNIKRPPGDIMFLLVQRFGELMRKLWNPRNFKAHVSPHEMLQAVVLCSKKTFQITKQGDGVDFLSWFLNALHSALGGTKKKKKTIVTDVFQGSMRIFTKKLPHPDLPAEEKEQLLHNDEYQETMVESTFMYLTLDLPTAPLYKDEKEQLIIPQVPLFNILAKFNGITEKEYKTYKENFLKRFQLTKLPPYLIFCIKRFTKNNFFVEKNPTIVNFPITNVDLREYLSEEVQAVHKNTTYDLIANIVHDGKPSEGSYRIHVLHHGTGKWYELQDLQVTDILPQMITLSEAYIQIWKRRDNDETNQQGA
In short: as §1

USP4 = molecular target: T4, USP4 (UniProt Q13107)
T4 sequence (whole entry): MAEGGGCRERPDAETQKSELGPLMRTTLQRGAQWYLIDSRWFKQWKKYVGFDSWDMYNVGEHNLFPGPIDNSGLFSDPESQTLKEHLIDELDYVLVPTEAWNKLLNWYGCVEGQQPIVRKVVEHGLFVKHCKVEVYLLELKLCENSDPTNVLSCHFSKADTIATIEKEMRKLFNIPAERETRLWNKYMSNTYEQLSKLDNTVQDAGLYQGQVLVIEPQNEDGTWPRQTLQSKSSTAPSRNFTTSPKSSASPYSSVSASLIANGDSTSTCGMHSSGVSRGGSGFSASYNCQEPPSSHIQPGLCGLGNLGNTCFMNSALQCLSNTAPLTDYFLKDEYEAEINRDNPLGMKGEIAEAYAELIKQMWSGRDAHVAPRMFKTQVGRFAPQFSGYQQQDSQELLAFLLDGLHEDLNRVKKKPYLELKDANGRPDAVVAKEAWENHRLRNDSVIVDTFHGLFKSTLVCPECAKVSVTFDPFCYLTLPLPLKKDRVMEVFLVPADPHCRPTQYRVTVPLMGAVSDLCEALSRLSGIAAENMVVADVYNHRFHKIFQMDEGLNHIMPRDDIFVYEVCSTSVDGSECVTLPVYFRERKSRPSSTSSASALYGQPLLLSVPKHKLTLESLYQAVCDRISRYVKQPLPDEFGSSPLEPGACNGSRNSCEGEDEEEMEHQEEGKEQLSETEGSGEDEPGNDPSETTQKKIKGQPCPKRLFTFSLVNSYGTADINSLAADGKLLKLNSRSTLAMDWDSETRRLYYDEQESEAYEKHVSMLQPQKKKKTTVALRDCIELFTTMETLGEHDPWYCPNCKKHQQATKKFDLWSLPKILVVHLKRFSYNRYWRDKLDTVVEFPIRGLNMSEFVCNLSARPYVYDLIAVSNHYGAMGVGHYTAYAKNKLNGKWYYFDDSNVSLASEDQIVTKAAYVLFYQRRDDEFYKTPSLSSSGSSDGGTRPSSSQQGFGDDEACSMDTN
In short: as §1

Measured: log2 ratio of Biotin-Ahx-Ub-VS probe labelling

Cc1n[nH]c2c1CN(C(=O)CCl)CC2
inactive: USP34 -0.404 | USP36 -0.284 | USP38 -0.715 | USP39 0.183 | USP4 -0.888
